Results filed as inconclusive are left out. Calls of active or inactive are those of the source. The call rests on the fitted dose curve; in most records, active means well fitted curve in the direction sought with a large enough effect; inconclusive means small, poorly fitted or top-dose-only effect, or another doubt; inactive means no such curve, though single readings can be large; an effect the other way counts as inactive or inconclusive.
Key:
UISO = test: qHTS assay to identify novel small-molecules to repurpose for Merkel cell carcinoma treatment (AID 1296009); details: MCC and control cell lines, CellTiter-Glo viability, 72 h; series mostly up to 46 µM; further: nearly all actives have a fitted effect of over 60% in size
How it was run: (§1)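 Cells were incubated with compound for 72 hr at 37 degree celsius before CellTiter-Glo addition. Luminescence was normalized with no-cell wells as full cytotoxicity and DMSO as baseline.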

WaGa = test: as above; details: MCC and control cell lines, CellTiter-Glo viability, 72 h; series mostly up to 46 µM
How it was run: as §1

C33A = test: Primary qHTS to identify gynecologic anti-cancer compounds using libraries of approved drugs and bioactive compounds (AID 1345084); details: Gynecologic cancer cell panel viability, ATPlite luminescence, 48 h; series mostly up to 57.5 µM; further: nearly all actives have a fitted effect of over 55% in size
How it was run: (§2)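 ATP-based viability (ATPlite), 1,000 cells/well, 16 h pre-incubation, 48 h compound at 37 C, 5% CO2, 15 min RT before read.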

CAOV3 = test: as above; details: Gynecologic cancer cell panel viability, ATPlite luminescence, 48 h; series mostly up to 57.5 µM
How it was run: as §2

CASKI = test: as above; details: Gynecologic cancer cell panel viability, ATPlite luminescence, 48 h; series mostly up to 57.5 µM
How it was run: as §2

Es-2 = test: as above; details: Gynecologic cancer cell panel viability, ATPlite luminescence, 48 h; series mostly up to 57.5 µM
How it was run: as §2

HeLa = test: as above; details: Gynecologic cancer cell panel viability, ATPlite luminescence, 48 h; series mostly up to 57.5 µM
How it was run: as §2

Hek293T = test: as above; details: Gynecologic cancer cell panel viability, ATPlite luminescence, 48 h, control line for the selectivity index; series mostly up to 57.5 µM
How it was run: as §2

JEG-3 = test: as above; details: Gynecologic cancer cell panel viability, ATPlite luminescence, 48 h; series mostly up to 57.5 µM
How it was run: as §2

OV90 = test: as above; details: Gynecologic cancer cell panel viability, ATPlite luminescence, 48 h; series mostly up to 57.5 µM
How it was run: as §2

PA-1 = test: as above; details: Gynecologic cancer cell panel viability, ATPlite luminescence, 48 h; series mostly up to 57.5 µM
How it was run: as §2

SKOV3 = test: as above; details: Gynecologic cancer cell panel viability, ATPlite luminescence, 48 h; series mostly up to 57.5 µM
How it was run: as §2

Tov-21-G = test: as above; details: Gynecologic cancer cell panel viability, ATPlite luminescence, 48 h; series mostly up to 57.5 µM
How it was run: as §2

Tov112D = test: as above; details: Gynecologic cancer cell panel viability, ATPlite luminescence, 48 h; series mostly up to 57.5 µM
How it was run: as §2

[1] = Drug repurposing screens with cells derived from glioblastoma tumor samples (AID 1345199); details: GBM patient neurospheres viability, ATP luminescence, 48 h; further: nearly all actives have a fitted effect of over 40% in size
How it was run: (§3)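 Four patient lines of CD133+ GBM neurospheres were screened at several concentrations; hits were retested in those lines plus three slower-growing GBM lines, using 48-hour treatment and ATP-based viability.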

astro = test: as above; details: viability, ATP luminescence, 48 h; series mostly up to 45.9 µM
How it was run: as §3

[2] = at 45.9 µM (top of the series), tumour line B
[3] = at 45.9 µM (top of the series), tumour line D
[4] = at 46 µM (top of the series), tumour line A
[5] = at 46.1 µM (top of the series), tumour line C
On the % scale 0 is the no-effect control and ±100 the full control effect.

O=C(CCOCCOCCOCCOCCC(=O)Nc1c(I)cc(I)c(C(=O)O)c1I)Nc1c(I)cc(I)c(C(=O)O)c1I
inactive: Potency (UISO) | Potency (WaGa) | Potency (C33A) | Potency (CAOV3) | Potency (CASKI) | Potency (Es-2) | Potency (HeLa) | Potency (Hek293T) | Potency (JEG-3) | Potency (OV90) | Potency (PA-1) | Potency (SKOV3) | Potency (Tov-21-G) | Potency (Tov112D)

CCOC(=O)C(O)c1ccccc1 (stereo not given)
inactive: Potency (UISO) | Potency (WaGa) | Potency (C33A) | Potency (CAOV3) | Potency (CASKI) | Potency (Es-2) | Potency (HeLa) | Potency (Hek293T) | Potency (JEG-3) | Potency (OV90) | Potency (PA-1) | Potency (SKOV3) | Potency (Tov-21-G) | Potency (Tov112D)

C/C(=C1\CCOC(=O)S1)N(C=O)Cc1cnc(C)nc1N
inactive: Potency (UISO) | Potency (WaGa) | Potency (C33A) | Potency (CAOV3) | Potency (CASKI) | Potency (Es-2) | Potency (HeLa) | Potency (Hek293T) | Potency (JEG-3) | Potency (OV90) | Potency (PA-1) | Potency (SKOV3) | Potency (Tov-21-G) | Potency (Tov112D)

CCOc1c(N2CCOCC2)cnn(C)c1=O
inactive: Potency (UISO) | Potency (WaGa) | Potency (C33A) | Potency (CAOV3) | Potency (CASKI) | Potency (Es-2) | Potency (HeLa) | Potency (Hek293T) | Potency (JEG-3) | Potency (OV90) | Potency (PA-1) | Potency (SKOV3) | Potency (Tov-21-G) | Potency (Tov112D)

CC(C)NC(=O)c1ccc(C=O)cc1
inactive: Potency (UISO) | Potency (WaGa) | Potency (C33A) | Potency (CAOV3) | Potency (CASKI) | Potency (Es-2) | Potency (HeLa) | Potency (Hek293T) | Potency (JEG-3) | Potency (OV90) | Potency (PA-1) | Potency (SKOV3) | Potency (Tov-21-G) | Potency (Tov112D)

C[C@@H]1CCC[C@H](C)N1CCCC(O)(c1ccccc1)c1ccccn1 (stereo not given in full)
inactive: Potency (UISO) | Potency (WaGa) | Potency (C33A) | Potency (CAOV3) | Potency (CASKI) | Potency (Es-2) | Potency (HeLa) | Potency (Hek293T) | Potency (JEG-3) | Potency (OV90) | Potency (PA-1) | Potency (SKOV3) | Potency (Tov-21-G) | Potency (Tov112D)

CC(C)C[C@@H]1[C@H](c2ccccc2)OC(=O)N1CCCN1CCCCCC1
inactive: Potency (UISO) | Potency (WaGa) | Potency (C33A) | Potency (CAOV3) | Potency (CASKI) | Potency (Es-2) | Potency (HeLa) | Potency (Hek293T) | Potency (JEG-3) | Potency (OV90) | Potency (PA-1) | Potency (SKOV3) | Potency (Tov-21-G) | Potency (Tov112D)

CCCOc1ccc2c(c1)CC[C@@H]1[C@@H]2CC[C@]2(C)C(OC)CC[C@@H]12 (stereo not given in full)
inactive: Potency (UISO) | Potency (WaGa) | Potency (C33A) | Potency (CAOV3) | Potency (CASKI) | Potency (Es-2) | Potency (HeLa) | Potency (Hek293T) | Potency (JEG-3) | Potency (OV90) | Potency (PA-1) | Potency (SKOV3) | Potency (Tov-21-G) | Potency (Tov112D)

CC1(C)O[C@@H]2C[C@H]3[C@@H]4CCC5=CC(=O)C=C[C@]5(C)[C@@]4(F)[C@@H](O)C[C@]3(C)[C@]2(C(=O)CO)O1
inactive: Potency (UISO) | Potency (WaGa) | Potency (C33A) | Potency (CAOV3) | Potency (CASKI) | Potency (Es-2) | Potency (HeLa) | Potency (Hek293T) | Potency (JEG-3) | Potency (OV90) | Potency (PA-1) | Potency (SKOV3) | Potency (Tov-21-G) | Potency (Tov112D)

COc1cc2c(cc1OC)CN(C(=O)[C@H](C)N[C@@H](CCc1ccccc1)C(=O)O)[C@H](C(=O)O)C2
inactive: Potency (UISO) | Potency (WaGa) | Potency (C33A) | Potency (CAOV3) | Potency (CASKI) | Potency (Es-2) | Potency (HeLa) | Potency (Hek293T) | Potency (JEG-3) | Potency (OV90) | Potency (PA-1) | Potency (SKOV3) | Potency (Tov-21-G) | Potency (Tov112D)

CN(C)C(=O)CNC(=O)Cc1ccccc1
inactive: Potency (UISO) | Potency (WaGa) | Potency (C33A) | Potency (CAOV3) | Potency (CASKI) | Potency (Es-2) | Potency (HeLa) | Potency (Hek293T) | Potency (JEG-3) | Potency (OV90) | Potency (PA-1) | Potency (SKOV3) | Potency (Tov-21-G) | Potency (Tov112D) | activity, negative = cell killing [1, 2] -9.58% | activity, negative = cell killing [1, 3] -2.49% | activity, negative = cell killing [1, 4] -22.3% | activity, negative = cell killing [1, 5] 4.09% | Potency (astro)

CCCCCCCCCCCCCCCCCCN(C)C
inactive: Potency (UISO) | Potency (WaGa) | Potency (C33A) | Potency (CAOV3) | Potency (CASKI) | Potency (Es-2) | Potency (HeLa) | Potency (Hek293T) | Potency (JEG-3) | Potency (OV90) | Potency (PA-1) | Potency (SKOV3) | Potency (Tov-21-G) | Potency (Tov112D)

CNC(=O)c1c(I)c(NC(C)=O)c(I)c(C(=O)O)c1I
inactive: Potency (UISO) | Potency (WaGa) | Potency (C33A) | Potency (CAOV3) | Potency (CASKI) | Potency (Es-2) | Potency (HeLa) | Potency (Hek293T) | Potency (JEG-3) | Potency (OV90) | Potency (PA-1) | Potency (SKOV3) | Potency (Tov-21-G) | Potency (Tov112D)

Nc1nnnn1-c1ccccc1
inactive: Potency (UISO) | Potency (WaGa) | Potency (C33A) | Potency (CAOV3) | Potency (CASKI) | Potency (Es-2) | Potency (HeLa) | Potency (Hek293T) | Potency (JEG-3) | Potency (OV90) | Potency (PA-1) | Potency (SKOV3) | Potency (Tov-21-G) | Potency (Tov112D) | activity, negative = cell killing [1, 2] -11.1% | activity, negative = cell killing [1, 3] -15.7% | activity, negative = cell killing [1, 4] -29.5% | activity, negative = cell killing [1, 5] 12.1% | Potency (astro)

C/C(=N/NC(=O)c1ccncc1)C(=O)O
inactive: Potency (UISO) | Potency (WaGa) | Potency (C33A) | Potency (CAOV3) | Potency (CASKI) | Potency (Es-2) | Potency (HeLa) | Potency (Hek293T) | Potency (JEG-3) | Potency (OV90) | Potency (PA-1) | Potency (SKOV3) | Potency (Tov-21-G) | Potency (Tov112D)

Source: PubChem BioAssay (NCATS)
